# Assay results as given in the supplement of paper PMC3334620.
# Whole data set: some 33,000 sequences, median “E-score (-0.5 to 0.5)” near -0.035, cut for the highest 2% near 0.34. The full list was thinned out, with the highest values kept by preference.
# Molecular target: T1, Mot3 (UniProt P54785)
# T1 sequence: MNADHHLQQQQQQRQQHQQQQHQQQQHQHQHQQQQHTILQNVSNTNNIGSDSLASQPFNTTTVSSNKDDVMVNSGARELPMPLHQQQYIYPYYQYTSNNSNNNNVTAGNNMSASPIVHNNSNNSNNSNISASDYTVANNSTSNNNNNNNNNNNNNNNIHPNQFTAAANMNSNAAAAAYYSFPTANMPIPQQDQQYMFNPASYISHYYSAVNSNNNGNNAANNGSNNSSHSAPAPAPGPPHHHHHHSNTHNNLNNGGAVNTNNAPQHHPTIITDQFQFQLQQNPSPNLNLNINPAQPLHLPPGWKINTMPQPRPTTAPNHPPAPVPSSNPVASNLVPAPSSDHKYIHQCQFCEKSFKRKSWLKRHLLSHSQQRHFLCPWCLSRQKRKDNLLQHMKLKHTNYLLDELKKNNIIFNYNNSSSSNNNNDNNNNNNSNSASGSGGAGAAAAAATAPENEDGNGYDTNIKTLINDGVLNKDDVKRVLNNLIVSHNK
# Experiment: PBM E-score (8-mer binding enrichment) (E-score (-0.5 to 0.5)); higher = stronger / more preferred TF binding
# Conditions: protein concentration: 200 nM; construct: GST-full length
# Experimental: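 Universal 'all 10-mer' protein binding microarrays (Agilent AMADID 015681) probed with GST-tagged S. cerevisiae TFs (full-length or DBD) made by in vitro transcription/translation (PURExpress), about 100-200 nM. Bound TF was detected with fluorescent anti-GST. Each ungapped 8-mer (which stands for itself and its reverse complement) is scored by the PBM enrichment score (E-score), a modified Wilcoxon-Mann-Whitney statistic from -0.5 to +0.5, computed with the Universal PBM Analysis Suite. Scale: above 0.35 generally sequence-specific binding.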
row,Sequence,PBM E-score
1,GAAGCTTC,-0.191
2,CATAGTGC,0.117
3,AATAGACG,-0.138
4,AAGGTGGC,-0.095
5,ACTGTTGG,-0.221
6,ACGCTCCC,-0.0438
7,GACTTGCC,0.127
8,ATACATAA,0.308
9,CAAGGCAA,0.479
10,GCGTTGGA,0.0942
11,CTATGTAA,0.41
12,ATCATCTG,-0.0881
13,GGCACGTA,0.363
14,AAGCTAGT,-0.004
15,ATACCCGG,0.0542
16,CGTAGGAA,0.351
17,CTTCTAAC,-0.0665
18,TTACATAA,0.408
19,TATCTTAA,0.153
20,CCAGACGG,-0.383
21,AACAACAC,0.349
22,GACGCCCA,-0.158
23,TACATGCA,0.361
24,CGTGTCAG,0.223
25,ATTACGCC,0.102

row,Sequence,PBM E-score
1,CGCTGAAA,0.0848
2,GTGGGTAA,-0.0112
3,AAATACAA,0.281
4,CATGTGTA,0.331
5,CATTTACG,0.201
6,CAACAGGC,0.377
7,GGGCACGA,0.163
8,GTGATAGA,-0.0161
9,GCACAGTA,-0.0809
10,GGGTACCC,-0.304
11,ACCATCAA,-0.0603
12,GCCTTGTA,0.354
13,AGAGCTAT,0.00577
14,AAACCCCT,0.0363
15,AGGCAACC,0.483
16,ATGCCCAA,-0.0977
17,TTTACAAA,0.331
18,AGTGTTAA,0.264
19,GTGTATAA,0.343
20,CCGTGTAC,0.34
21,ACCACGGC,-0.108
22,CATCTACA,0.262
23,ATGTAATC,0.367
24,CCTAGGCG,-0.157
25,GACATCGC,0.0096

row,Sequence,PBM E-score
1,ACCGCGAA,-0.0635
2,AAGGTATA,0.113
3,ATGGCGAC,-0.254
4,ATTGCCGA,-0.0541
5,AAAGCACT,-0.216
6,AAAACATA,0.314
7,AAGTGCCT,0.48
8,GTTCACGA,-0.101
9,AAGCTATA,-0.00123
10,ACGAACAT,0.109
11,AATTTTAT,0.0903
12,TAACATCA,0.25
13,CTTGCATC,-0.16
14,GAGTTAAC,0.0651
15,ACCTGAAC,0.0861
16,CCGTTCTA,0.17
17,ACACAAGT,0.164
18,CAAGGCCC,0.0163
19,ATATGTAC,0.274
20,CGACTCTC,-0.347
21,AACAGCCT,0.0281
22,TAAGGAAA,0.424
23,AAGCCCCT,-0.195
24,AGGAAAAA,0.352
25,AAGTGCTC,-0.203

row,Sequence,PBM E-score
1,CGGTCCCA,-0.296
2,GGTGCCCA,0.293
3,AGCACAAG,0.0406
4,CTACAGGA,0.242
5,CACATGTG,0.194
6,CCCTTGTA,0.237
7,AAACGTGG,-0.0479
8,ACTGTAAA,0.191
9,AAGCACAG,0.0561
10,CGCGGAAG,-0.172
11,ACGTAAAT,0.272
12,AACGGTTC,-0.172
13,CCCGCTTC,-0.191
14,CCAGGAAC,0.406
15,AACTAAGA,0.0799
16,AAGGAACA,0.453
17,ACTATGTC,0.104
18,CGACCCTA,-0.148
19,AACAGGCT,0.305
20,CAACACGG,0.302
21,AGGCAACG,0.485
22,GGCGCATA,-0.113
23,GACCAATC,-0.039
24,CAATTGCA,-0.0452
25,AAAAGGAG,0.0569

row,Sequence,PBM E-score
1,AGGTGTAG,0.0602
2,CGGAAAAC,0.0409
3,CGTAGGAG,-0.0892
4,ACGCCTAC,0.0133
5,GGGTAAAC,-0.0508
6,ACGCATGC,0.169
7,CGGTACAC,0.00913
8,AAGGTATG,0.0554
9,ATGCGTAA,0.32
10,CGACTCAG,-0.219
11,ATTGTGTC,0.139
12,GCTCCCCC,-0.288
13,GGACACCA,-0.23
14,ATCAGGCG,0.0225
15,CTTTACAA,0.326
16,CAAAGGCC,-0.151
17,CGACTTTC,0.0333
18,ACTAGGTG,0.125
19,AGCACGTA,0.136
20,ATGTTTTA,0.362
21,ACAGAACT,-0.0328
22,GCTTATCC,-0.179
23,ATTACGTG,0.383
24,ACCTAGGT,0.124
25,TAAATGTA,0.346

row,Sequence,PBM E-score
1,CCATGTGA,0.141
2,ACGTGTAC,0.343
3,GGGCATCA,-0.23
4,AAGGAACC,0.462
5,ATGCAAGG,-0.116
6,GCAGTCAC,0.305
7,TACACACA,0.385
8,ACGTGCTC,0.0193
9,CTACCTGA,0.0134
10,CCATCAGG,-0.179
11,CATGTTAC,0.332
12,TCAAGGCA,0.458
13,AATAGGCA,0.479
14,TAATTATA,0.206
15,CAAACGTG,0.0815
16,ATTAACAC,0.384
17,CCAGGAGC,-0.247
18,CGAAGGAC,-0.03
19,GTATGGAA,-0.156
20,CTCAGGGC,-0.29
21,AAGACATC,-0.0992
22,AGCCAAGG,-0.106
23,GATGTTTA,0.125
24,TACATCTA,0.227
25,AGACGTTC,-0.008

row,Sequence,PBM E-score
1,GTTACCTA,0.369
2,CGGAACCG,-0.249
3,CTCAGGCC,-0.129
4,CGGGGATC,-0.303
5,ACAAAGGG,-0.0152
6,GATTACGC,0.23
7,CACTTTTA,0.117
8,ATCATGTC,0.245
9,GAAGGTAA,0.397
10,CTTTCCTA,0.399
11,TAGTGGAA,-0.00095
12,AACAGCAA,0.0647
13,GGCCGAGA,-0.209
14,GGGCACTA,0.0732
15,CTTCCTGC,-0.0264
16,AGAGTTTC,-0.198
17,GTTGCTTA,0.0798
18,CAGGCAGG,0.306
19,ATTTTTAA,0.156
20,CCAATCCC,-0.127
21,ATCAACTG,-0.0772
22,ATATACAC,0.358
23,TGCAGCCA,-0.192
24,CTGTAAAA,0.302
